Screens: PubChem, National Center for Advancing Translational Sciences (NCATS)
An excerpt weighted towards active compounds, which were near 14% of everything screened.
Pf growth 96h: inhibits malaria parasite growth, 96 h | AID 504834 | Potency, µM (titrated, usually from 28.7 µM), actives largely listed as inhibitors | P. falciparum luciferase reporter growth, 96 h | hit rate 6.9% among 320,000
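Compounds incubated with erythrocytes infected by luciferase-expressing P. falciparum (2% hematocrit, 0.05% parasitemia final) for 96 hours, 37 C in 5% CO2. Growth inhibition scored as decreased luciferase luminescence.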
Giardia FBPA inh: Giardia lamblia aldolase inhibition; purified Giardia FBPA; Potency, µM (doses to about 59.6 µM), most hits filed as inhibitors; hit rate 0.71% among 290,000; note: nearly all actives have a fitted effect of over 55% in size
Target sequence (A8B2U2 whole entry, looked up): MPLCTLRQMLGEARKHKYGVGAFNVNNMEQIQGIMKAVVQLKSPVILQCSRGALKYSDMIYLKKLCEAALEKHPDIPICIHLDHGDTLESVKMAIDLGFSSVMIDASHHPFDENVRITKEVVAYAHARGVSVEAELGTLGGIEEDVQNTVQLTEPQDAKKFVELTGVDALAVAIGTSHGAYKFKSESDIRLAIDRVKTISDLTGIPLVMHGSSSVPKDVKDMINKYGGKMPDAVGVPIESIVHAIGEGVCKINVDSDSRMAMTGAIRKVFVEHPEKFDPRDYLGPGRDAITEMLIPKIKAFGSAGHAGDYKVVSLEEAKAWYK
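40 nM FBPA preincubated 10 min at RT with compound (up to 57.5 uM final), then substrate plus GAPDH/TPI/NAD/arsenate coupling and diaphorase/resazurin added. Fluorescence read after 20 min at RT, 525/598 nm.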
Pf growth 48h: P. falciparum growth inhibition at 48 hours (one generation); P. falciparum luciferase growth in erythrocytes, 48 h; Potency, µM (top dose mostly 28.7 µM), usual class: inhibitors; hit rate 5.9% among 310,000
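Cell-based growth assay: transgenic P. falciparum expressing firefly luciferase, cultured in red cells within RPMI 1640 containing 0.5% w/v Albumax, 24 mM bicarbonate and gentamycin. A drop in luciferase activity indicates inhibition.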
Sm TGR block: S. mansoni TGR enzyme inhibition; Q962Y6; purified TGR, DTNB reduction, TNB absorbance 405 nm; hit rate 3% among 360,000; Potency, µM (top dose mostly 114 µM), usual class: inhibitors; AID 485364; note: nearly all actives have a fitted effect of over 60% in size
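Kinetic colorimetric format: TGR-catalysed, NADPH-driven DTNB reduction monitored via TNB absorbance. Enzyme dispensed at 20 nM; compound exposure 15 min at room temperature before reaction start.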
HCMV inh: blocks human cytomegalovirus replication. hit rate 4.5% among 410,000. activity change, negative = inhibition, % at 57.5 µM. HFF cells, HCMV-luciferase reporter, 72 h; hits give low values; in the data active = activity change below about -60%; inconclusive = no clear call, values can overlap the other calls; inactive = above about -39%
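Human foreskin fibroblasts infected with luciferase-reporter HCMV at MOI 1 PFU/cell, compounds at two doses. Luciferase measured 72 h post infection; normalized to buffer-only basal and Salinomycin (10uM) controls.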
Numbers stand for hits; – = inactive; ? = inconclusive; · = no result shown; [ ] = dose if it differs, or a comment. Unless noted, calls come from the whole dose curve; as a rule, active = well fitted curve in the direction sought with a large enough effect; inconclusive = small, poorly fitted or top-dose-only effect, or another doubt; inactive = no such curve, though single readings can be large; an effect the other way counts as inactive or inconclusive.

SMILES | Pf growth 96h | Giardia FBPA inh | Pf growth 48h | Sm TGR block | HCMV inh
COc1cc(NC(=O)c2cc(Cl)nnc2Cl)cc(OC)c1OC | ? | – | 12µM | – | –
Cc1cccc(-c2nc3c(N4CCOCC4)nccc3[nH]2)c1 | · | · | · | · | –
O=C(/C=C/c1cn(CC(O)CN2CCCCC2)c2ccccc12)c1cccs1 (stereo not given) | ? | – | 8.28µM | – | –
COc1ccccc1C(=O)Nc1ccc(S(=O)(=O)NC2=NCCCCC2)cc1 | ? | – | – | – | -60
COc1cccc(CNC(=O)c2sc3nc(C)cc(C)c3c2-n2cccc2)c1OC | · | · | · | – | –
COc1ccc(-n2c(SC(C)C(=O)Nc3ncc(Cl)cc3Cl)nc3ccccc32)cc1 (stereo not given) | ? | – | 10.4µM | – | -85.0
OC1CCCN(c2c3c(nc4cc(-c5cccc(F)c5)nn24)CCCC3)C1 (stereo not given) | ? | – | ? | · | –
NCC1CCC(C(=O)O)CC1 (stereo not given) | – | – | – | · | ·
CCc1nnc(NC(=O)c2ccc(S(=O)(=O)N3CCc4ccccc4C3)cc2)s1 | – | – | – | – | –
CC(C)COc1ccc(C(=O)Nc2scc(-c3ccc(Cl)cc3Cl)c2C(N)=O)cc1 | ? | · | 3.3µM | – | ?
COc1ccc(-c2noc(CN3CCN(c4ccccc4OC)CC3)n2)cc1OC | · | · | · | – | –
CCOC(=O)c1c(C)n(CC(O)c2ccccc2)c2ccc(O)cc12 (stereo not given) | 11.7µM | – | 11.7µM | – | –
O=C(Nc1nc2c(s1)COc1ccccc1-2)c1cccs1 | ? | – | · | – | –
Cc1c(C(=O)Nc2ccc(F)c(C(F)(F)F)c2)sc2nc(-c3ccccc3)cn12 | · | · | · | – | -98
CC1CCN(c2ccc(-c3cccs3)nn2)CC1 | – | – | – | ? | -66.1
Cc1ccc(S(=O)(=O)NC(=O)NC2CCCCC2)cc1 | – | · | – | · | ·
CCNC(=O)CSc1nnc(-c2cccc(S(=O)(=O)N(CC)CC)c2)n1CCc1ccccc1 | ? | – | ? | – | –
Cc1ccc(NC(=O)C2CCCN(c3ncccn3)C2)c(C)c1 (stereo not given) | 13.1µM | – | – | – | –
O=C(Cc1ccccc1)N1CC(=O)N2[C@@H](CO)[C@@H](c3ccc(Br)cc3)[C@@H]2C1 | · | · | · | · | –
Cc1c(Br)c([N+](=O)[O-])nn1CC(=O)Nc1c(C)n(C)n(-c2ccccc2)c1=O | 2.9µM | – | – | – | -102
O=C1OC(c2ccc(F)cc2)=C/C1=C\c1ccc(O)cc1 | – | – | – | 12.6µM | –
CN(C(=O)CN1CCN(c2cc(-c3cccc4oc5ccccc5c34)ncn2)CC1)c1ccccc1 | · | · | · | · | –
COc1ccccc1C(=O)NCCC(=O)N1CCN(c2ccccc2Cl)CC1 | 12µM | · | 8.3µM | – | –
CC(C)N1CCc2c(sc(NC(=O)c3ccc(S(=O)(=O)N4CCCCC4C)cc3)c2C(N)=O)C1 (stereo not given) | ? | · | ? | – | ?
COc1ccc(C2OCC3(COC(C)=O)C(C)C=C(C)C2C3C)cc1 (stereo not given) | · | – | · | · | ·
SMILES | Pf growth 96h | Giardia FBPA inh | Pf growth 48h | Sm TGR block | HCMV inh
O=C1C(=C(c2ccccc2)N2CCOCC2)Cc2ccccc21 | · | · | · | · | -99.0
CCCCn1c(N)c(N(CCOC)C(=O)c2cc(-c3ccc(OC)c(OC)c3)nc3ccccc23)c(=O)[nH]c1=O | – | · | ? | – | –
O=C(C1=NNCC1c1ccccc1)C1OC1c1ccccc1 (stereo not given) | ? | – | ? | 22µM | –
COc1ccc(OC)c(NC(=S)NCc2ccc(S(N)(=O)=O)cc2)c1 | ? | – | – | – | –
Cc1cc(C)c(O)c(NC(=S)NC(=O)Cc2ccccc2)c1 | ? | – | ? | – | –
COCCNC(=O)CNC(=S)N(Cc1ccccc1)Cc1cccnc1 | 12µM | – | – | – | –
